About 2,000 (36%) of roughly 5,500 compounds were called active. About 18% were inconclusive and are not listed. Cut-off read from the data, not from the text of the source: active = normalized growth mostly below about 0.91 (no sharp cut-off); inconclusive = no clear call, values can overlap the other calls; inactive = mostly above about 0.92. This is one part of the list.
Assay: chemical genetic growth profiling, strain panel (AID 1159580);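 note: tested at 20 µM; growth read once vehicle control cultures reached saturation at 30 °C; 1 = growth at the plate median or of vehicle wells; lower values mean less growth of the strain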
Conditions: S. cerevisiae deletion strains, growth OD

Measured: normalized growth

CN1CCN(C(=O)OC2c3nccnc3C(=O)N2c2ccc(Cl)cn2)CC1 (centres undefined)
inactive: locus YAL021C, strain ccr4, hits give low values 1 | locus YAL026C, strain drs2, hits give low values 0.993 | locus YAL030W, strain snc1, hits give low values 0.997 | locus YBL061C, strain skt5, hits give low values 0.99 | locus YBR009C, strain hhf1, hits give low values 1.01 | locus YBR023C, strain chs3, hits give low values 0.991 | locus YBR171W, strain sec66, hits give low values 0.997 | locus YBR231C, strain swc5, hits give low values 0.979 | locus YBR279W, strain paf1, hits give low values 1.01 | locus YCL011C, strain gbp2, hits give low values 1 | locus YCL016C, strain dcc1, hits give low values 0.994 | locus YCL069W, strain vba3, hits give low values 1 | locus YCR088W, strain abp1, hits give low values 0.996 | locus YDL005C, strain med2, hits give low values 0.99 | locus YDL040C, strain nat1, hits give low values 0.981 | locus YDR001C, strain nth1, hits give low values 0.992 | locus YDR069C, strain doa4, hits give low values 0.991 | locus YDR137W, strain rgp1, hits give low values 0.998 | locus YDR159W, strain sac3, hits give low values 1.01 | locus YDR195W, strain ref2 0.959 | locus YDR297W, strain sur2, hits give low values 0.979 | locus YDR334W, strain swr1, hits give low values 0.983 | locus YDR335W, strain msn5, hits give low values 1 | locus YDR392W, strain spt3, hits give low values 1.02 | locus YEL003W, strain gim4, hits give low values 1 | locus YEL037C, strain rad23, hits give low values 0.994 | locus YEL061C, strain CIN8 (second series), hits give low values 0.993 | locus YER015W, strain faa2, hits give low values 0.99 | locus YER016W, strain bim1, hits give low values 1.01 | locus YER111C, strain swi4, hits give low values 1 | locus YER155C, strain BEM2 (second series), hits give low values 0.999 | locus YFR010W, strain ubp6, hits give low values 0.987 | locus YGL167C, strain pmr1, hits give low values 0.986 | locus YGL173C, strain kem1, hits give low values 0.976 | locus YGL227W, strain vid30, hits give low values 0.976 | locus YGL240W, strain doc1, hits give low values 1 | locus YGL253W, strain hxk2, hits give low values 0.994 | locus YHR013C, strain ard1, hits give low values 0.98 | locus YHR027C, strain rpn1, hits give low values 1 | locus YHR030C, strain SLT2, hits give low values 1.02 | locus YHR079C, strain IRE1, hits give low values 1.01 | locus YHR142W, strain chs7, hits give low values 1.01 | locus YJL092W, strain hpr5, hits give low values 0.984 | locus YJL095W, strain BCK1 (second series), hits give low values 0.97 | locus YJL095W, strain BCK1, hits give low values 1.01 | locus YJL115W, strain asf1, hits give low values 0.995 | locus YJL129C, strain trk1, hits give low values 0.956 | locus YJL154C, strain vps35, hits give low values 0.993 | locus YJL164C, strain tpk1, hits give low values 1.01 | locus YJL166W, strain qcr8, hits give low values 0.998 | locus YJL187C, strain SWE1, hits give low values 0.994 | locus YJR066W, strain TOR1, hits give low values 0.935 | locus YKL160W, strain elf1, hits give low values 0.984 | locus YKR026C, strain gcn3, hits give low values 0.988 | locus YKR091W, strain srl3, hits give low values 0.995 | locus YLL001W, strain dnm1, hits give low values 0.971 | locus YLL026W, hits give low values 1 | locus YLL041C, strain sdh2, hits give low values 1.01 | locus YLR027C, strain aat2, hits give low values 1 | locus YLR113W, strain HOG1, hits give low values 1 | locus YLR221C, strain rsa3, hits give low values 0.987 | locus YLR258W, strain gsy2, hits give low values 1.01 | locus YLR262C, strain YPT6 (second series), hits give low values 1 | locus YLR320W, strain mms22, hits give low values 1.01 | locus YLR342W, strain FKS1, hits give low values 0.995 | locus YLR357W, strain rsc2, hits give low values 0.978 | locus YLR370C, strain arc18, hits give low values 0.998 | locus YLR384C, strain iki3, hits give low values 0.994 | locus YML120C, strain ndi1, hits give low values 0.985 | locus YMR058W, strain fet3, hits give low values 1 | locus YMR125W, strain sto1, hits give low values 0.946 | locus YMR129W, hits give low values 1 | locus YMR205C, strain PFK2, hits give low values 0.99 | locus YMR231W, strain pep5, hits give low values 0.99 | locus YNL071W, strain lat1, hits give low values 1 | locus YNL183C, strain NPR1, hits give low values 0.957 | locus YNL209W, strain ssb2, hits give low values 1.01 | locus YNL248C, strain rpa49, hits give low values 0.989 | locus YNL322C, strain KRE1 (second series), hits give low values 0.976 | locus YNR049C, strain mso1, hits give low values 1 | locus YOR001W, strain rrp6, hits give low values 0.973 | locus YOR070C, strain gyp1, hits give low values 0.998 | locus YOR080W, strain dia2, hits give low values 0.987 | locus YOR083W, strain WHI5, hits give low values 0.983 | locus YOR106W, strain vam3, hits give low values 0.98 | locus YOR231W, strain MKK1, hits give low values 1.01 | locus YOR265W, strain rbl2, hits give low values 0.993 | locus YOR270C, strain vph1, hits give low values 0.967 | locus YOR290C, strain snf2, hits give low values 1.01 | locus YPL051W, strain arl3, hits give low values 0.988 | locus YPL078C, strain atp4, hits give low values 0.979 | locus YPL106C, strain sse1, hits give low values 1.05 | locus YPL240C, strain hsp82, hits give low values 1 | locus YPL256C, strain CLN2, hits give low values 1.01

From PubChem BioAssay AID1159580 (chemical genetic matrix, 2015)
